Laboratory results from the supplement of paper PMC6555819.

Key:
Assay in all cases: PBM binding z-score (relative to random genomic background probes); higher = stronger binding; sequences stand for … in GC…GCGATTGACAGCGTAGAATGAAGG
[1] = test system: PPARg:RXRa DBDmut IVT, anti-RXR (DBD mutation: RXRa K156A/R161A, NR concentration 270 nM, RXRa partner concentration 90 nM)
Procedure, shortened: (§1)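 Scanned fluorescence from custom Agilent 4×180K protein-binding microarrays was regression-normalized. Binding z-scores use random background probes as reference. Ligand-free nuclear receptor dimers were incubated on the arrays for 1 h and detected with antibodies against each partner (one per run).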

[2] = test system: PPARg:RXRa IVT, anti-PPARg (NR concentration 270 nM, RXRa partner concentration 90 nM)
Procedure, shortened: as §1

[3] = test system: PPARg DBDmut:RXRa IVT, anti-PPARg (DBD mutation: PPARg1 K132A/R137A, NR concentration 270 nM, RXRa partner concentration 90 nM)
Procedure, shortened: as §1

[4] = test system: PPARg DBDmut IVT, anti-PPARg (DBD mutation: PPARg1 K132A/R137A, NR concentration 270 nM)
Procedure, shortened: as §1

[5] = test system: PPARg homodimer (NR concentration 180 nM)
Procedure, shortened: as §1

[6] = test system: PXR:RXRa (NR concentration 270 nM, RXRa partner concentration 90 nM)
Procedure, shortened: as §1

[7] = test system: PXR homodimer (NR concentration 270 nM)
Procedure, shortened: as §1

[8] = test system: RARa:RXR (NR concentration 270 nM, RXRa partner concentration 90 nM)
Procedure, shortened: as §1

[9] = test system: RARa homodimer (NR concentration 270 nM)
Procedure, shortened: as §1

[10] = test system: RARb:RXRa (NR concentration 270 nM, RXRa partner concentration 90 nM)
Procedure, shortened: as §1

[11] = test system: RARb homodimer (NR concentration 270 nM)
Procedure, shortened: as §1

[12] = test system: RARg:RXRa (NR concentration 270 nM, RXRa partner concentration 90 nM)
Procedure, shortened: as §1

[13] = test system: RARg homodimer (NR concentration 270 nM)
Procedure, shortened: as §1

[14] = test system: RXRa DBDmut IVT, anti-RXR (DBD mutation: RXRa K156A/R161A, NR concentration 90 nM)
Procedure, shortened: as §1

[15] = test system: RXRa homodimer (NR concentration 180 nM)
Procedure, shortened: as §1

[16] = test system: THRa:RXRa (NR concentration 90 nM, RXRa partner concentration 90 nM)
Procedure, shortened: as §1

[17] = test system: THRa homodimer (NR concentration 90 nM)
Procedure, shortened: as §1

[18] = test system: VDR:RXRa (NR concentration 270 nM, RXRa partner concentration 90 nM)
Procedure, shortened: as §1

[19] = test system: VDR homodimer (NR concentration 270 nM)
Procedure, shortened: as §1

Sequence	PBM binding z-score [1]	PBM binding z-score [2]	PBM binding z-score [3]	PBM binding z-score [4]	PBM binding z-score [5]	PBM binding z-score [6]	PBM binding z-score [7]	PBM binding z-score [8]	PBM binding z-score [9]	PBM binding z-score [10]	PBM binding z-score [11]	PBM binding z-score [12]	PBM binding z-score [13]	PBM binding z-score [14]	PBM binding z-score [15]	PBM binding z-score [16]	PBM binding z-score [17]	PBM binding z-score [18]	PBM binding z-score [19]
CCTAGTTGGTCAGGAGGTCACACCCCGGATATGA	1.1	3.66	0.426	0.108	3.14	4.1	1.16	4.24	2.03	3.71	4.41	5.03	4.13	0.124	4.77	3.74	2.36	3.82	2.96
TCACATAGGTAAATGCTAGGTGAAAGTCCGATCT	2.22	1.12	0.19	-0.0289	-0.198	0.34	-0.0319	0.692	-0.153	0.251	0.255	0.301	0.189	1.17	0.654	1.31	0.359	0.334	-0.199
CAAACTACGTCAAAGGTCAAAGTCGAGCCAACCA	0.954	3.98	7.78	3.09	4.03	5.6	1.77	6.64	2.88	4.73	4.68	6.1	5.88	1.66	7.92	3.5	0.927	5.02	2.36
ACTATTAGTTGAGACGAGGGCGACCGATAGGTTG	0.0234	-0.184	0.772	0.784	0.303	0.205	0.117	0.144	0.456	0.332	0.339	0.187	0.419	0.572	0.161	1.23	-0.4	0.133	0.337
CCAGACAGGTGAGAAGGGAACTCAGCCTCGATTA	0.589	0.343	-0.35	-0.943	0.62	-0.225	0.169	-0.0265	0.727	0.228	0.237	-0.0873	0.115	0.063	0.0773	0.215	0.0826	-0.443	-0.25
ATCGAAAGGTCGAGGAGAGTATAGAGAAAGGGAA	0.194	1.22	1.53	0.209	1.53	2.33	0.36	2.76	0.436	3.9	2.25	4.13	3.86	0.539	4.21	1.94	-0.151	2.64	0.103
ACTAGTAGTTGACTTAGGGCAACCGATACGACGC	-0.00679	0.335	0.301	0.391	-0.372	-0.0724	-0.195	0.555	0.281	0.593	0.773	0.36	0.487	-0.14	0.393	1.44	-0.151	0.0405	-0.0873
GCTTGTAGGTCAAGGTTAAGAAAGACTAAGCTAA	7.82	8	2.05	1.01	1.99	2.52	0.226	3.43	1.18	4.32	3.22	4.98	5.18	1.26	4.8	2.91	0.735	2.3	0.622
CCGACTGGGGGATAAGGTTACCATAAGCCAGCCC	0.611	1.85	1.28	1.34	0.934	1.15	-0.306	1.64	0.448	0.896	1.05	1.12	0.756	-0.00884	1.21	2.51	2.11	0.902	0.491
TAGCCTAGGTCAGATCGCGCCAGTATACGCTATA	0.721	1.46	-0.73	0.133	0.207	0.262	-0.578	0.7	-0.794	2.95	1.68	2.64	3.2	-0.216	1.22	1.61	0.165	0.314	-0.0657
TAGCCTAGGTCAAGGGCCAGTATACCACGCGAAC	1.71	3.19	-0.167	-0.743	1.63	1.28	-0.234	2.31	-0.242	3.96	3.4	4.09	4.75	0.34	3.58	2.78	0.832	1.6	0.272
GTACCAAGGTGACTAGGTCGTTGATGAGTAGGCG	1.99	3.81	0.227	-0.333	0.145	0.12	-0.403	0.639	0.0203	1.55	0.945	0.955	0.808	-0.648	0.837	1.87	0.333	0.346	0.099
AGTCAATGTTCAGGACGAGGTAACGTAAAGCACG	-0.569	0.526	0.282	0.266	-0.126	-0.119	-0.33	0.306	0.567	0.167	0.0341	0.243	0.459	-0.371	0.279	2.16	1.78	0.00608	0.209
CCTAGCAGGCCAGGGTCAGTCAAGCATTTCGCTT	-0.0042	0.156	-1.41	-1.98	0.086	1.04	-0.793	1.69	-0.695	2.09	2.16	2.07	1.85	-0.296	1.65	1.75	0.116	0.634	0.172
TGAATGAGGTTAAAGATCAGTGAACGTGGCGTCG	2.37	3.44	0.722	0.242	1.24	2.01	0.152	3.08	-0.0565	2.09	0.903	2.48	1.37	1.33	3.74	2.58	0.429	1.62	0.435
TCTTGTAGATCAAAAGAGGTTAAGAAAGTGCGCT	1.47	0.83	0.0222	0.122	0.373	2.86	0.102	1.79	-0.0887	0.887	0.976	0.867	0.449	0.343	1.35	2.6	-0.614	–	0.274
CCTATTAGTTGAGCATAAGGGCAACCGAAGCTCG	-0.00699	0.0681	-0.0638	0.243	1.36	0.18	0.549	0.348	1.39	1.1	1.42	0.728	0.652	0.381	0.162	1.58	0.923	0.408	0.43
GCTTACGGGTTAAAGGTTATAGCATGAATAGAAT	1.96	4	0.8	1.12	1.78	4.18	0.49	6.08	1.07	2.31	1.74	3.66	1.37	0.714	6.82	2.8	0.253	3.18	0.558
TCTGCTAGGTCAACAATGGTCAGCTAATCTGCTA	4.05	4.05	0.64	0.264	1.23	1.94	-0.276	2.29	-0.189	4.11	3.37	4.13	4.92	1.33	2.64	3.08	0.805	1.84	-0.0461
ATCTCTAGGTAACCAAGTTCAGTAAATGCCGAAC	3.43	2.97	1.54	2.29	1.32	2.05	1.79	1.07	0.775	1.2	1.71	0.886	0.809	1.13	0.802	1.67	1.07	4.07	2.48
CCTACTGGGCCCAAAAGGTCATTGATGCCGATAA	0.117	1.66	-0.622	-1.17	2.86	4.97	1.92	5.31	1.46	3.93	4.35	4.87	4.11	-0.121	5.65	3.15	0.687	4.63	1.84
TCGAGTAGGTTACCAATGGGGCATTCTGCTTTCT	3.32	2.53	-0.301	-0.867	-0.334	-0.0891	-0.788	0.363	-0.932	0.902	0.45	0.898	0.393	0.539	0.447	-0.229	-0.884	-0.0796	-0.862
AAAATGAGGTTACCAAAGATCAGGGAAACGCTTG	4.97	4.33	2.73	0.928	0.63	1.71	0.241	2.47	-0.123	2.31	0.885	2.37	1.81	1.54	2.93	3.06	0.766	1.94	0.152
ATCTCTAGGTAAAAGTTCAGTGAATCCCGAGGAT	1.99	3.82	1.42	1.8	1.4	2.14	1.95	1.64	0.604	2.42	2.42	1.68	2.06	0.516	1.54	1.24	0.375	1.31	1.7
CGAACTAGGTCACTGACAGGACAGTGAATAGTAA	8.19	8.43	0.923	0.583	1.33	1.1	-0.168	1.94	-0.0785	3.9	3.15	4.78	4.99	1.48	2.88	2.81	0.889	1.77	0.448
GCGACTGGGGCATCAGCAGGCTACCATAACTTAA	4.01	2.87	-0.343	-1.56	-0.243	-0.692	-0.801	-0.592	-1.13	0.346	0.21	-0.0453	0.15	-0.185	-0.168	-0.0992	0.158	-0.769	-0.693
AGAAAGAGGTTATTAAGATCAGGGAATTGCGGTC	1.7	1.4	0.63	0.0238	1.2	1.38	0.96	1.93	1.28	1.97	1.12	1.78	1.29	1.26	2.21	1.39	0.443	2.57	0.737
